# Reference: PubChem BioAssay AID488777 (Sanford-Burnham Center for Chemical Genomics, 2010)
# Calls of active or inactive are those of the source. How the calls were made is not given here.
# Assay: assay artefact check, AlphaScreen readout interference – biochemical, artefact control for SUMOylation inhibitor project, SAR follow-up (AID 488777)
# Conditions: purified counter-screen enzymes, TR-FRET, 60 min
compound,measurement,value
CCCCNC(=O)c1c(NC(=O)c2ccccc2)n(Cc2ccccc2)c2nc3ccccc3nc12,IC50,> 100 µM (inactive)
